Bioassay records: PubChem BioAssay, several laboratories
Compounds with a hit are over-represented: about 4% of the library has one in this group of screens.
Mtb bLac sens: beta-lactam sensitization of Mtb H37Rv, H37Rv | inhibition, % at 25 µM | M. tuberculosis H37Rv growth with meropenem, percent inhibition | 0.27% of 330,000 active; call rule not given here;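 note: growth measured after seven days incubation then overnight dye step; 0% = bacteria only wells and 100% = bacteria with antibiotic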
FBA Mtb inh: Mtb FBA enzyme inhibitors, primary screen, biochemical, fluorescence, strain H37Rv; Fructose-bisphosphate aldolase (Mycobacterium tuberculosis (strain ATCC 25618 / H37Rv)), …; purified M. tuberculosis FBA, fluorescence read-out; inhibition, % at 1 µM; 2.3% of 360,000 active; AID 588726, 2011; in the data active = inhibition above about 27%;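 note: 0% = vehicle and 100% = reference inhibitor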
GDH-TPI inh: GDH-TPI coupling enzyme inhibitors, primary screen, artefact control for M. tuberculosis FBA inhibitor project, biochemical, absorbance, full deck; GDH-TPI coupled enzyme counterscreen, NADH absorbance; inhibition, % at 4.8 µM; 1.2% of 360,000 active; AID 588335, 2011; in the data active = inhibition above about 30%;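 note: 0% = DMSO wells and 100% = wells lacking the enzyme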
RecA splice inh: Mtb RecA intein splicing inhibitors, primary screen, biochemical, fluorescence, HTS. cell-free RecA intein splicing. 0.75% of 290,000 active. Protein RecA (Mycobacterium tuberculosis (strain ATCC 25618 / H37Rv)), P9WHJ3. inhibition, % (concentration not given with the values); in the data active = inhibition above about 30%;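 note: 0% = vehicle wells and 100% = reference inhibitor control wells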
Mtb UGM inh: M. tuberculosis UGM enzyme inhibitors, primary screen, biochemical, fluorescence polarization, single point; UDP-galactopyranose mutase (Mycobacterium tuberculosis (strain ATCC 25618 / H37Rv)), …; purified UGM, fluorescence polarization probe displacement; inhibition, % at 10 µM; 0.06% of 320,000 active; AID 504406, 2011; in the data active = inhibition above about 10%, passing the limit was not always enough
Rv3671c inh: Rv3671c serine protease inhibitors, primary screen, biochemical, fluorescence polarization, M. tuberculosis H37Rv; 0.048% of 320,000 active; inhibition, % at 5.96 µM; P9WHR9; in the data active = inhibition above about 38%;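 note: extracellular domain of Rv3671c used as enzyme; 0% = enzyme with DMSO and 100% = no enzyme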
Target sequence (P9WHR9 whole entry, looked up, the tested form may be a part): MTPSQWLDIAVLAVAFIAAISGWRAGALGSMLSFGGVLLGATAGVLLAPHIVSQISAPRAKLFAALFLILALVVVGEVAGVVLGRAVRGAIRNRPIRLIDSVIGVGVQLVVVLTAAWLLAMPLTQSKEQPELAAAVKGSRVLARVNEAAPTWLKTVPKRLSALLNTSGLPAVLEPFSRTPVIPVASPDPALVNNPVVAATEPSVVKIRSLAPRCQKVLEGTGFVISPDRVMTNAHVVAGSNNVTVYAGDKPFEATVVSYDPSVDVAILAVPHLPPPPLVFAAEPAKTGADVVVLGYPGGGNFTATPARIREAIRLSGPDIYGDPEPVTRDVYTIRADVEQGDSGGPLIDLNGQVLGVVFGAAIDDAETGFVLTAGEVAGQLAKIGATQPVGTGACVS
Active calls of the source: *; · = not tested or not shown; + = active, no number.

SMILES	Mtb bLac sens	FBA Mtb inh	GDH-TPI inh	RecA splice inh	Mtb UGM inh	Rv3671c inh
CCOc1ccc(C(=O)Nc2cccc(-c3cc4ccccc4oc3=O)c2)cc1[N+](=O)[O-]	3	2	32*	4	-3	-65
Cc1noc(C)c1CSCC(=O)Oc1ccc(N(C)S(=O)(=O)c2ccccc2)cc1	-6	0	0	38*	3	8
Nc1ccc(C(=O)N/N=C/c2cn(Cc3cccc(F)c3)c3ccccc23)cc1	15	2	32*	0	-1	·
CC(=O)/C=N/Nc1ccccc1	11	2	36*	0	0	0
Cn1cc(/C=C(\NC(=O)c2ccccc2)C(=O)NCCCn2ccnc2)c2ccccc21	·	-2	44*	·	·	·
COc1cc(/C=N/NC(=S)N/N=C/c2cc(OC)c(OC)c(OC)c2)cc(OC)c1OC	9	1	45*	15	0	4
COc1ccc(/C=N/NC(=O)c2ccc(NC(=O)c3cccc([N+](=O)[O-])c3)cc2)c(C(=O)O)c1OC	0	2	31*	-3	3	-11
CCc1ccc(NC(=O)C(=O)c2cn(CC(=O)N3CCCCC3)c3ccccc23)cc1	-8	-3	37*	-1	0	-53
CCOC(=O)C1(C)CCCCN1C(=O)c1cccc(Cl)c1 (stereo not given)	·	0	-4	·	·	·
O=C(Cc1n[nH]c(=O)c2ccccc12)Nc1cc(C(F)(F)F)ccc1-n1cncn1	·	-2	-18	·	·	·
O=c1c2ccccc2oc2c1ccc1ccccc12	·	36*	4	·	·	·
CC(C)(C)CNC(=O)C1(C)CCN1C(=O)c1ccccc1CCc1ccccc1 (stereo not given)	·	2	16	·	·	·
O=C(N/N=C/c1cccc2ccccc12)c1ccc(CN2CCOCC2)cc1	6	6	41*	-1	0	-4
COC(=O)Cc1c(C)c2ccc(OCC(=O)N(C)C3CCS(=O)(=O)C3)cc2oc1=O (stereo not given)	-6	114*	17	-1	-1	3
CC[C@@H](NS(=O)(=O)c1ccc(C)cc1)C(=O)Oc1ccc2c3c(c(=O)oc2c1)CCC3	75	+	4	28	·	2
Clc1ccc(-c2cc3nc(NCc4cccc(Cl)c4)ccn3n2)cc1	·	7	3	·	·	·
COC(=O)C1OC2(OC1C(=O)OC)c1ccccc1-c1ccccc12 (stereo not given)	52	0	-1	-1	-1	1
CC(=O)N1c2ccc(S(=O)(=O)N3CCC(C(=O)Nc4cccc(Cl)c4)CC3)cc2CC1C (stereo not given)	1	4	-2	1	2	-8
CCOc1ccc(/C=C2\N=C(c3cccs3)OC2=O)cc1OC	95	·	·	-2	38*	14
CCn1c(=O)c([N+](=O)[O-])c(Cl)c2ccccc21	46	0	-3	41*	1	0
N#CCCN(C(=S)Nc1ccc(S(=O)(=O)N2CCOCC2)cc1)c1ccccc1F	·	1	-1	·	·	·
COCCN1Cc2cc(=O)n3c([nH]c4ccccc43)c2C1=N	-2	+	10	-5	-1	4
O=C(C[C@H]1C[C@H](C(=O)N2CCCCC2)[C@@]2(CCc3ccccc3)c3[nH]c4ccc(Cl)cc4c3CCN2C1=O)NCCN1CCOCC1	·	-2	-16	·	·	·
N#Cc1nc(-c2cccs2)oc1NCc1ccc2c(c1)OCO2	-2	112*	27	16	0	-8
CN(C)Cc1c(O)ccc2c(-c3ccccc3)cc(=O)oc12	1	10	3	-38	-2	-1
SMILES	Mtb bLac sens	FBA Mtb inh	GDH-TPI inh	RecA splice inh	Mtb UGM inh	Rv3671c inh
CCCCc1cc(=O)oc2cc(O)cc(O)c12	-2	129*	9	-20	1	-6
c1ccc(C2Nc3ccccc3-c3nc4ccccc4n32)cc1 (stereo not given)	1	139*	18	-2	1	4
Cc1cc(=O)[nH]c(N/N=C/c2cc(C)n(-c3ccccc3)c2C)n1	-8	-1	43*	0	-1	13
Cc1ccc2ncc(S(=O)(=O)c3ccccc3)c(N3CCCCC3C)c2c1 (stereo not given)	-5	1	-19	23	0	-13
COc1ccccc1NC1=C(C)C(=O)CC1	-4	6	16	-6	1	-9
CCOc1ccc2c(C)c(C(=O)O)oc2c1OCC	-5	156*	4	-1	0	-1
CCC(=O)N1CCCC(C(=O)NCc2ccc(C(C)C)cc2)CC1 (stereo not given)	·	0	2	·	·	·
O=C(Nc1cccnc1Cl)c1cc2c(s1)-c1ccccc1OC2	-3	153*	7	-34	-3	-18
O=C(CC1OC(=O)c2ccccc21)Nc1ccc(Cl)c(S(=O)(=O)N2CCCCC2)c1 (stereo not given)	-5	-1	1	3	-1	-3
COC(=O)[C@H]1C[C@H](O)CN1S(=O)(=O)c1ccc(Br)cc1F	·	5	0	·	·	·
COc1cccc(C(=O)COC(=O)COc2c(C)cc(C)cc2C)c1	2	9	3	·	-3	1
CCCCN1C(=O)C(CC(=O)NCCCN(C)C)CC(C(=O)N2CCOCC2)=C1C (stereo not given)	·	3	-12	·	·	·
Cc1c(C)c2ccc(OC(C)C(=O)NC3CC(C)(C)NC(C)(C)C3)cc2oc1=O (stereo not given)	4	123*	12	-1	-2	-5
O=C1CC(c2ccccc2)n2nc(N3C(=O)CCC3=O)nc2N1 (stereo not given)	-2	3	9	0	1	-13
COC(=O)C1=CN(c2ccc(F)cc2)C=C(C(=O)OC)C1c1cccc(Br)c1	0	18	0	-7	0	·
CNc1oc(-c2ccc(Cl)cc2)nc1C#N	8	+	0	0	2	-1
CCOC(=O)N(C)C[C@@H]1OCc2ccccc2-c2c(n(C)c3ccccc23)C(=O)N([C@H](C)CO)C[C@H]1C	·	-2	-1	·	·	·
CC(=O)c1cccc(S(=O)(=O)N(Cc2cc3cc4c(cc3[nH]c2=O)OCCO4)CC2CCCO2)c1 (stereo not given)	0	2	19	-2	-1	1
COc1cc2c(cc1NC(=S)Nc1cccc(C(F)(F)F)c1)oc1ccccc12	90	64*	11	1	2	-2
CCOCCn1c(CN2CCc3ccccc3C2)nc2c1c(=O)n(C)c(=O)n2C	1	4	2	0	0	7
O=C1CC(N2CCN(c3ccc(C(=O)c4ccc(F)cc4)cc3)CC2)C(=O)N1 (stereo not given)	4	2	48*	-1	0	-5
C[C@@H]1CN([C@H](C)CO)C(=O)CCCn2nncc2CO[C@H]1CN(C)Cc1ccc2cccnc2c1	·	-2	9	·	·	·
CCOc1ccc(-c2cc(NC(=O)c3c(F)cccc3F)c(C(=O)O)s2)cc1	15	0	32*	5	-2	·
CCCCC(=O)Nc1cccc(-c2nc3ncccc3o2)c1C	0	16	7	-1	4	0
